BJeLR viability – BJeLR cell viability loss; inhibition, % (concentration not given with the values); BJeLR (HRASV12) viability, CellTiter-Glo ATP luminescence, 48 h; actives 0.17% (n = 300,000); AID 1554; in the data active = inhibition above about 50%
CCHFV vOTU inh – CCHFV vOTU protease inhibition | Pep-AMC fluorescence | inhibition, % at 11.5 µM | actives 0.55% (n = 370,000); in the data active = inhibition above about 30%; note: 0% = vehicle wells with enzyme and 100% = no enzyme wells
VHR inh abs – inhibitors of human VHR1 phosphatase (DUSP3) | P51452 | recombinant VHR phosphatase, pNPP absorbance | inhibition, % at 13.3 µM | actives 0.52% (n = 290,000); in the data active = inhibition above about 50%
Target sequence (P51452 whole entry, looked up): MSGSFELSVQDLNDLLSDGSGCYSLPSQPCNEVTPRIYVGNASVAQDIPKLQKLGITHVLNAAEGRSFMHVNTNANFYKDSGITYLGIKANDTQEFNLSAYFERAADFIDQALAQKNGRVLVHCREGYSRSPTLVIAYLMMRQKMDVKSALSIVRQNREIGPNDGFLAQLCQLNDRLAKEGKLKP
MazEF act – activators of E. coli MazEF toxin-antitoxin RNase; actives 0.32% (n = 350,000); activation, % at 20 µM; P0AE70; FAM/BHQ RNA-DNA oligo cleavage fluorescence, 5 h; AID 504720; in the data active = activation above about 50%
Target sequence (P0AE70 whole entry, looked up): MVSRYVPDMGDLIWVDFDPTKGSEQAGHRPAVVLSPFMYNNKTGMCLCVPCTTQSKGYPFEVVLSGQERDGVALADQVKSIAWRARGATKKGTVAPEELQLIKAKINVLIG
SARS 3CLpro inh – SARS-CoV 3CLpro protease inhibition | P0C6X7 | recombinant SARS-CoV 3CLpro, quenched FRET peptide cleavage | inhibition, % at 6 µM | actives 0.14% (n = 290,000) | AID 1706; in the data active = inhibition above about 12%
* = called active by the depositor; / = no result shown; + = active, no number; ! = not confirmed by another sample. Rows were chosen to be rich in hits. Some 1.4% of all compounds tested hit in one or more screens of this group.

SMILES | BJeLR viability | CCHFV vOTU inh | VHR inh abs | MazEF act | SARS 3CLpro inh
Cc1ccc(C(=O)C2CCN(CC(=O)N3CC(C)CC(C)C3)CC2)cc1 (stereo not drawn) | / | -2.7 | / | / | /
C[C@H]1CCCN1c1ccc2c(c1)OCCCN(C1CC1)S2(=O)=O | / | -6.9 | / | / | /
COc1nc(OC)nc(N2CCC(C(=O)N(C)Cc3ccco3)CC2)n1 | / | 2.4 | / | / | /
CC(C)[C@H](N)C(=O)N[C@@H](Cc1ccccc1)C(=O)N1CCC2CCN(S(=O)(=O)c3ccccc3)CC21 (stereo partly drawn) | / | -5.0 | / | / | /
Cc1ccccc1NC(=O)Cn1nnc(-c2ccncc2)n1 | / | -4.3 | / | / | /
COc1ccc(/C=C2\SC(=S)N(NS(=O)(=O)c3ccc(C)cc3)C2=O)c(OC)c1 | 1.5 | 0.9 | -1.2 | -2.3 | 2.4
COc1ccc(OC)c(Nc2nc(N)nc(CCl)n2)c1 | 120.5* | -12.2 | 27.1 | 8.4 | 0.3
Cc1ccc(C(=O)c2sc3nsc(C)c3c2N)cc1 | 1.5 | -3.0 | 11.6 | 61.7* | 5.3
Cc1ccc2[nH]c(=O)c(CN(C)C(=O)c3cccs3)cc2c1 | -3.4 | -15.4 | 7.2 | 15.9 | 1.8
CCOC(=O)c1nn(-c2ccccc2C)c(=O)c2c(N)scc12 | 0.2 | 19.2 | 36.9 | -3.0 | -0.4
CCN(CC)c1ccc(N)cc1 | / | / | / | 99.2* | /
CCOc1cc(C2C(C#N)=C(N)OC(C)=C2C(C)=O)cc(Br)c1O (stereo not drawn) | -0.5 | -13.4 | 50.0* | -115.8 | -0.8
Cn1c(=O)c2c(-c3ccccc3)n(-c3cccc(O)c3)cc2n(C)c1=O | / | 6.4 | / | / | /
Cn1c(=O)c2sccc2n2c(CCCC(=O)NCc3ccc(F)cc3)nnc12 | -16.1 | 5.5 | 59.7* | 6.5 | -0.3
COc1ccccc1C(=O)N/C(N)=N/c1nc2ccccc2o1 | -17.1 | 9.1 | 38.0 | 61.2* | -5.1
COc1ccc(S[C@]2(C(=O)N3CCOCC3)CC(=O)N(C(=O)c3ccccc3)[C@@H]2c2ccc(OC)cc2)cc1 | / | 0.3 | / | / | /
CCOC(=O)N1CCN(c2ncnc3c2oc2nc(C(C)C)c4c(c23)CCC4)CC1 | -9.2 | 8.7 | 3.0 | 55.0* | 5.1
CCOC(=O)CSc1nc2c(sc(=S)n2-c2ccccc2)c(=O)n1-c1ccc(OC)cc1OC | -1.7 | -5.7 | 52.6* | -0.6 | -4.5
COC(=O)[C@@]12CCCCC=C1N(CCc1ccc(Cl)cc1)C(=O)[C@H]2CC(=O)NCCc1ccccc1OC | / | 0.8 | / | / | /
Cc1ccc(C(=O)NCCCNC(=O)c2ccco2)cn1 | -4.7 | 2.7 | 56.5* | 8.3 | 1.2
Cc1[nH]c2ccccc2c1/C=N/NC(=O)c1ccccc1 | -7.0 | 8.0 | -12.9 | 8.4 | -3.1
CC1(C)CC(=O)c2cc(OCC(=O)NCCCN3CCN(c4ccc(F)cc4)CC3)ccc2O1 | 3.0 | -25.5 | 52.6* | -4.3 | -1.1
CCN1CCCC1CNC(=O)c1cc([N+](=O)[O-])c(N(C)C)cc1OC (stereo not drawn) | -1.3 | 3.0 | 57.0* | 9.7 | -4.3
O=S(=O)(c1cccc2cccnc12)N1CCC(c2cn3ccccc3n2)CC1 | / | -8.9 | / | / | /
CC(C)(C)C(=O)CSc1nnc(SCc2cccc3ccccc23)s1 | / | 5.8 | / | / | /
SMILES | BJeLR viability | CCHFV vOTU inh | VHR inh abs | MazEF act | SARS 3CLpro inh
CCN1C(=S)SC(=O)C1=C1C=C(C)N(Cc2ccco2)C(C)=C1 | 6.9 | 10.1 | 10.0 | -9.1 | 2.2
c1cnc2c(c1)ccc1cccnc12 | 56.1*! | 2.1 | 1.5 | 7.8 | 0.1
COc1ccc(S(=O)(=O)NC2CC(C)(C)NC(C)(C)C2)cc1 | -4.0 | 1.6 | -13.6 | 9.7 | -1.4
CCOC(=O)c1ccc(NC(=O)Nc2ccon2)cc1 | 58.0* | -14.8 | -17.0 | -1.8 | 4.4
Cn1cccc1/C=C1\SC(=O)N(c2ccc(O)cc2)C1=O | -5.4 | 2.1 | 2.9 | 262.1* | 4.9
COc1cccc(-c2ccnc3[nH]n(-c4ccccc4)c(=O)c23)c1 | -5.9 | 9.6 | 51.0* | 4.0 | 2.8
Cc1cccc(CN2C(=O)N/C(=C/c3ccc(C)s3)C2=O)c1 | 10.8 | 5.7 | 32.7 | 189.5* | 3.1
CCN1C(=S)SC(=O)C1=C1C=C(C)OC(C)=C1 | 0.8 | 1.8 | -9.1 | + | 2.1
O=C(c1ccc2c(=O)n(Cc3ccc4c(c3)OCO4)c(=O)[nH]c2c1)N1CCN(c2ccccc2)CC1 | -6.9 | 1.5 | 23.2 | 62.2* | -1.6
Cc1ccc(S(=O)(=O)c2cc3c(=O)n4cccc(C)c4nc3n(C3CCCCC3)c2=N)cc1 | 1.5 | / | 1.8 | 52.5* | -2.4
Cc1cc(Cl)ccc1OCC(=O)NCCOC(=O)Nc1sc(=S)n(C)c1C | 1.7 | 3.1 | -6.1 | 3.4 | 6.5
CCOc1cccc(C2c3c(oc4cc(C)c(C)cc4c3=O)C(=O)N2CCCN(C)C)c1 (stereo not drawn) | / | / | 50.3* | / | 1.4
Cc1cccc(-c2nnc(SCC(=O)Nc3cccc4ccccc34)n2Cc2ccco2)c1 | / | 9.1 | / | / | /
COC(=O)[C@H](C(C)C)N(CCCc1cn(CC2CCCCC2)nn1)S(=O)(=O)c1ccccc1Br | / | 11.7 | / | / | /
Cc1cc2cc(C#N)c(NCCNC(=S)NCCCN3CCOCC3)nc2cc1C | -5.4 | -26.9 | 59.9* | 3.4 | 9.6
CCCCN1C=CC(=C2C(=O)c3ccccc3C2=O)C=C1 | 65.1* | 9.5 | 1.7 | -13.4 | 7.5
CC(=O)C1=C(C)Nc2ncnn2C1c1cccc(OCc2ccccc2)c1 (stereo not drawn) | 1.0 | 14.8 | 53.3* | 3.7 | -0.3
Cc1ccc(Cn2cc(COC(=O)NCCc3c[nH]c4ccccc34)nn2)cc1 | / | 3.9 | / | / | /
COC(=O)C1CN(Cc2cn(Cc3ccc(F)cc3)nn2)CCS(=O)(=O)N1Cc1ccc(C)cc1 (stereo not drawn) | / | -5.8 | / | / | /
COc1ccc(OCc2cc(C(=O)NC3CCc4ccccc43)no2)c(Cl)c1 (stereo not drawn) | -1.0 | -4.2 | 9.2 | 1.0 | -0.7
C(C#CCCCCCCCCC[n+]1ccccc1)#CCCCCCCCCC[n+]1ccccc1 | 51.7* | 9.6 | -2.9 | 18.1 | 1.0
O=C(Nc1nc(-c2ccccc2)cs1)C1CCCCN1S(=O)(=O)c1ccc(Cl)cc1 (stereo not drawn) | 5.5 | / | 2.4 | -11.5 | 8.1
COC(=O)[C@@]12C[C@@H](CC(=O)NCc3cccc(C(F)(F)F)c3)C(=O)N(Cc3ccccc3)C1=CCC(C)(C)C2 | / | 27.6 | / | / | /
COCCN1C(=O)C(CC(=O)Nc2ccc(C(C)=O)cc2)SC1=Nc1ccccc1 (stereo not drawn) | 5.0 | 7.9 | 57.4* | -4.4 | 4.0
Cn1c(SCC(=O)Nc2ccc3cn[nH]c3c2)nnc1-c1cccs1 | -1.5 | 21.7 | 3.6 | 0.2 | 1.4
CCC(C(=O)N1CCN(Cc2ccc3c(c2)OCO3)CC1)n1c(=O)[nH]c2ccccc2c1=O (stereo not drawn) | -4.4 | 12.1 | 51.2* | 6.6 | -0.4
COc1ccc(-c2cc(=O)oc3c(C)c(OC(=O)c4cccs4)ccc23)cc1 | / | -5.9 | -1.6 | 109.5* | 3.9
Cc1cc(C)cc(C(=O)OCCN(C)C2CN(Cc3cn(Cc4ccccc4C(F)(F)F)nn3)S(=O)(=O)C2)c1 (stereo not drawn) | / | 11.2 | / | / | /
CSc1nnc2c(n1)C[C@H](c1ccccc1)[C@@H](C)[C@@H](C(=O)N1CCCC1)C2 | / | 4.3 | / | / | /
CCOC(=O)C1CCN(S(=O)(=O)c2c(Cl)ccc3nonc23)CC1 | 60.4* | 5.5 | 16.3 | / | 2.5

Source: PubChem
